What all share (test): NCI-60 one-dose screen, 48 h (100 = growth as untreated, 0 = no growth, -100 = all killed)
What all share (settings): 10 µM unless noted

The subject of assay [1] is EKVX NSCLC.
For assay [2], the system named is SN12C renal.
For assay [3], the system named is UO-31 renal.
Assay [4] relates to A498 renal.
The subject of assay [5] is CCRF-CEM leukemia.
Assay [6] deals with MOLT-4 leukemia.
Assay [7] deals with SR leukemia.
The subject of assay [8] is RPMI-8226 leukemia.
Assay [9] concerns OVCAR-8 ovarian.
For assay [10], the system named is OVCAR-5 ovarian.
The test system of assay [11] is OVCAR-4 ovarian.
Assay [12] relates to IGROV1 ovarian.
For assay [13], the system named is OVCAR-3 ovarian.
For assay [14], the system named is HS 578T breast.
Assay [15] concerns T-47D breast.
The test system of assay [16] is ACHN renal.
The subject of assay [17] is CAKI-1 renal.
In assay [18] the test system is SK-OV-3 ovarian.
Assay [19] relates to NCI/ADR-RES ovarian.

About 83,000 compounds went through this panel and 20% of them were active in at least one assay; those are over-represented in the sample as a whole.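 Plates (96-well) were seeded with cells, treated with compound at one concentration, and incubated for 48 hours before percent growth was determined.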 A number with no mark means an inactive call. Activity calls are given as the source filed them. The calls were made as follows: active = growth percent below 10; inactive = the rest.

As to `CN(C)S(=O)(=O)c1oc(-c2ccccc2)nc1C#N`, the growth in assay [1] was 78.3%; in [2], 72.4%; in assay [3], -51% (active); in assay [4], 65.6%; in assay [5] it was 1.79% (active); in assay [6] it was -13.1% (active). In addition, the growth in assay [7] was -19.7% (active); in assay [8], 76%; in assay [9] it was 94.4%; in assay [10], 100%; in assay [11] it was 99.7%; in assay [12] it was 38.8%. The growth is 62.4% in assay [13], 107% in assay [14] and 59.6% in assay [15].

Turning to `CN(C)CCCNc1c2ccc(Cl)cc2nc2c1oc1ccccc12`, the growth is -26.7% (active) in assay [1]; 6.3% (active) in [2]; 12.3% in assay [3]; -36.5% (active) in assay [16]; 6.06% (active) in [17]; 8.64% (active) in assay [4]. Further, the growth in assay [6] was -1.03% (active); in [7], -18.8% (active); in assay [8], -21.1% (active); in assay [9], -17.9% (active); in [10], 1.91% (active); in assay [11], 8.04% (active). Moreover, the growth in [18] is 42%; in assay [12] it was -13% (active); in assay [13] it was 31%; in [14], 37%; in [19], 2.84% (active); in assay [15] it was 46.3%.

For the molecule `COc1ccc(COc2ccc(/C=C3/C(=O)Nc4cc(Cl)ccc43)cc2)cc1`, the growth in assay [1] was 95.8%; in assay [2], 94.1%; in assay [3], 79.4%; in [17], 88.3%; in assay [4], 83.7%; in assay [5], 6.11% (active). In addition, the growth was 108% in assay [6]; 109% in [7]; 89.9% in assay [8]; 96.2% in [10]; 93.5% in [11]; 107% in [18]. The growth is 92.4% in assay [12], 89% in [14], 94.4% in [19] and 90.2% in assay [15].

Regarding `OC1CCN(CCCOc2c3ccc(Cl)cc3nc3c2oc2ccccc23)CC1`, the growth is -43.4% (active) in assay [1]; 6.58% (active) in [2]; -52.1% (active) in assay [3]; -50.1% (active) in assay [16]; -3.51% (active) in assay [17]; -91.3% (active) in assay [4]. Further, the growth in [5] was 2.24% (active); in [6] it was -21.5% (active); in assay [7], -38.5% (active); in assay [8], -15.1% (active); in [10], -4.92% (active); in assay [11], 1.3% (active). Further, the growth is 7.92% (active) in assay [18]; -18% (active) in [12]; -6.78% (active) in assay [14]; 6.48% (active) in assay [19]; 11% in assay [15].

As to `c1ccc(CNc2ncnc3ccc(-c4cnc5[nH]ncc5c4)cc23)cc1`, the growth is 46.6% in assay [1]; 56.6% in assay [2]; 35% in [3]; 34.5% in [16]; 36.3% in assay [17]; -8.94% (active) in [4]. For the same molecule, the growth in [5] was 73.1%; in [6] it was 34.6%; in [8], 60.8%; in assay [9], 71.2%; in assay [10] it was 61.8%; in [11] it was 79.4%. For the same molecule, the growth in assay [18] is 72.1%; in [12], 9.48% (active); in assay [13] it was 67.1%; in [14], 45%; in assay [19], 81.9%; in assay [15], 18.5%.

Turning to `COc1ccc(-c2cc(C(=O)N=Nc3c(O)[nH]c4ccccc34)c3ccccc3n2)cc1OC`, the growth in [1] was 91.9%; in [2], 94.6%; in assay [3] it was 85.2%; in [17], 94.9%; in assay [4], 82.1%; in assay [5], 100%. Moreover, the growth is 102% in assay [6]; 102% in [7]; 99.4% in assay [8]; 98% in assay [9]; 91% in assay [10]; 99.3% in assay [11]. Besides, the growth is 103% in assay [18]; 90.2% in assay [12]; 109% in assay [13]; 97% in [14]; 92.1% in [19]; 87.3% in [15].

As for `CN(C)CCCOc1c2ccc(Cl)cc2nc2c1oc1ccc(Cl)cc12`, the growth in assay [1] is 31.8%; in assay [2], 21.4%; in assay [3], 2.96% (active); in [16], -85.6% (active); in assay [17], -12.1% (active); in assay [4] it was -6.7% (active). The growth is 1.92% (active) in assay [6]; -31.1% (active) in assay [7]; -20.8% (active) in [8]; 26.7% in [9]; 21.3% in [10]; 50.6% in assay [11]. The growth is 41.4% in [18]; 6.89% (active) in assay [12]; 26.3% in [14]; -20.8% (active) in [19]; 58.7% in assay [15].

For `COc1cc(OC)c(C2C(Cl)C(=O)N2Nc2ncnc3ccccc23)cc1OC` (centres undefined), the growth in assay [1] is 95.3%; in assay [2] it was 98.3%; in assay [3], 78.8%; in assay [17], 91.8%; in assay [4], 97.2%; in assay [5] it was 102%. The growth in [6] was 105%; in assay [7], 104%; in assay [8] it was 106%; in assay [10] it was 105%; in assay [11] it was 104%; in [18], 113%. The figures for the growth in [12], in assay [14] and in [15] were 83.5%, 107% and 96.1%, respectively.

For the origin of these results see PubChem BioAssay (NCI).
